# sPLA2-III inh – Inhibits HGIII-sPLA2 liposome hydrolysis, primary screen | Q9NZ20 | QFRET BODIPY PC-A2 liposome hydrolysis, fluorescence | inhibition, % at 12.2 µM | 0.56% of 370,000 active | AID 743126;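 active = inhibition above mean plus 3 SD of compounds lying within the high and low control bounds, cut at about 19% in these data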;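 also: 0% = median of test compound wells and 100% = no enzyme DMSO wells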
# ABHD5-PLIN5 inh – ABHD5-PLIN5 protein interaction inhibition | Split G. princeps luciferase complementation, luminescence, 4 h | inhibition, % at 4 µM | 0.78% of 360,000 active;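 active = inhibition above the mean inhibition across every tested compound plus 3 SD, cut at about 22% in these data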;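 also: 0% = DMSO only wells and the 100% control is not disclosed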
# Rtt109 HAT inh – inhibitors of Candida albicans Rtt109/Vps75 histone acetyltransferase. 0.16% of 330,000 active. AID 540336. inhibition, % at 34.9 µM. purified Rtt109/Vps75, ThioGlo CoA-SH fluorescence, 4 h;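 active = inhibition of at least 50% in every replicate; inconclusive = best replicate reaches 50% inhibition but some replicates fall short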
# DAGLB inhibitor – blocks human DAGLB lipase activity; Q8NCG7; 0.059% of 340,000 active; inhibition, % at 5.17 µM; AID 504411; HEK293T DAGLB membrane lysate, EnzChek fluorogenic substrate; in the data active = inhibition above about 34%;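 also: 0% = enzyme with vehicle and 100% = wells lacking enzyme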
# Target sequence (Q8NCG7 whole entry, looked up): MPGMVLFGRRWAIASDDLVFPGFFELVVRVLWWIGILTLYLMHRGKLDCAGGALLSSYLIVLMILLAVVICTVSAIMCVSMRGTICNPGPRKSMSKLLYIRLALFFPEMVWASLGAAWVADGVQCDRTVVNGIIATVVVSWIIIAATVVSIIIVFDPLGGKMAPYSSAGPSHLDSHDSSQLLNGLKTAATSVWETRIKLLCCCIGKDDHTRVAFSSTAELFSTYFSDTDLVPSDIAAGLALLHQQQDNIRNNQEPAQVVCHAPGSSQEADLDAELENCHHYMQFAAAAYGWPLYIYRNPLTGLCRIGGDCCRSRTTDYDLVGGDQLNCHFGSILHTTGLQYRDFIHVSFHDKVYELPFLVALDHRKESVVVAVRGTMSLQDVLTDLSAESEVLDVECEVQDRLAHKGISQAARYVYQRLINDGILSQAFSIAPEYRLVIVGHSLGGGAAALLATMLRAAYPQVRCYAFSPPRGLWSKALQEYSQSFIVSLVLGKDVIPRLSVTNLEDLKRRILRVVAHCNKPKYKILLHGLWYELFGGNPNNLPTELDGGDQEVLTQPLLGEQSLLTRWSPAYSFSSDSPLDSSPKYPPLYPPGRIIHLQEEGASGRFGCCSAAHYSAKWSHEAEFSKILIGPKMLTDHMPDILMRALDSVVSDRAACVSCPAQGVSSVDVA
# H9c2 protect – myocardial damage modulation in H9c2 cells; protection from H2O2 cell death, % at 20 µM; H9c2 cardiomyocytes, H2O2 injury protection, ATPLite, 2 h; 0.63% of 360,000 active;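 active = compounds giving at least 50% protection of heart cells from peroxide-induced death in the single-dose screen, raw or plate-pattern-corrected value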;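 also: 0% = DMSO wells with peroxide and 100% = DMSO wells without peroxide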
# Myeloid diff MLP – compounds promoting myeloid differentiation; AID 624256; ER-HoxA9 myeloid progenitors, lysozyme-GFP differentiation, flow cytometry; 1% of 360,000 active; calls only at 10 µM;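 active = normalized GFP-positive differentiation at or above the plate's own cutoff, the solvent-only control mean plus 3 SD; inconclusive = no clear call, values can overlap the other calls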;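 also: cells exposed to compound for four days before flow analysis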
# An asterisk follows results filed as active; i = inactive; ? = inconclusive; nt = no result shown; + = active, no number; ! = not confirmed by another sample. Most compounds without a hit are left out; they make up all but 2.9% or so of the library.
SMILES,sPLA2-III inh,ABHD5-PLIN5 inh,Rtt109 HAT inh,DAGLB inhibitor,H9c2 protect,Myeloid diff MLP
CC1CCN(S(=O)(=O)c2cn(CC(=O)Nc3ccc(C#N)cc3)cn2)CC1,-9,5,-2,-2,-7,i
O=C(COC(=O)Cc1n[nH]c(=O)c2ccccc12)NNC(=O)c1ccc(Cl)cc1,-13,7,4,1,66*,i
Clc1ccc(/C=N/NC2=Nc3cccc4cccc2c34)cc1,-9,3,0,-1,-19,+
c1ccc(-c2cn(C[C@H]3CC[C@@H]([C@@H]4CC[C@H](Cn5cc(-c6ccccn6)nn5)O4)O3)nn2)nc1,10,-10,-4,0,6,i
O=C(N/N=C/c1c(O)ccc2ccccc12)C(=O)N1CCCC1,1,3,nt,3,52*,?
CN1C(=O)c2ccccc2Sc2ccc(NC(=O)NC3CC3)cc21,0,25*,3,2,-6,i
CC(=O)CSc1nc2c(c(=O)[nH]c(=O)n2C)n1Cc1cccc(Br)c1,-4,3,0,1,12,i
O=C(Cc1ccc(-n2c(=O)[nH]c3ccsc3c2=O)cc1)N1CCN(c2ccc(Cl)cc2)CC1,-4,0,2,0,4,+
CC12CCC3C(CCC4CC(O)CCC43C)C1CC(O)C2 (centres undefined),-1,5,-4,-3,50*,i
CC(=O)C[C@@H](O)CC(=O)[C@@H]1OC(=O)[C@H](C)C/C=C\Cc2ccccc21,-1,-5,-5,1,7,i
Nc1cc[n+](CC(=O)c2ccc3c(c2)OCCO3)cc1,-4,-5,-24,0,2,+
c1ccc(-c2cnnc(SCc3cn4cccnc4n3)n2)cc1,5,2,2,1,2,i
C=C(C(=O)c1ccccc1)C(C)C(=C)C(=O)c1ccccc1,6,22*,-3,-6,-16,?
CC1(C)O[C@H]2CC(=O)OC[C@]23[C@H]2CC[C@@]4(C)[C@H](c5ccoc5)OC(=O)[C@H]5O[C@]54[C@]2(C)[C@@H](O)C[C@@H]13,0,5,7,0,0,i
CC(C)(C)NCC(O)COc1ccccc1C1CCCC1 (centres undefined),6,6,4,2,1,+
Cc1ccc(-c2nnc(NCc3nc4ccccc4[nH]3)c3ccccc23)cc1S(=O)(=O)N1CCOCC1,nt,13,6,-4,86*,i
COc1cc(OC)c(NC(=O)CN(C)S(=O)(=O)c2ccc(-c3ccc(=O)[nH]n3)s2)cc1Cl,-14,7,52*,-4,9,i
O=C(O)CCC(=O)NNC(=O)c1ccc([N+](=O)[O-])cc1,-5,10,nt,1,-8,i
Cc1ccc(-c2csc3nc[nH]c(=S)c23)cc1C,0,-5,1,-5,80*,i
COc1cc2c(cc1OC)C(c1cc3cc4c(cc3[nH]c1=O)OCO4)N(C(=O)C(C)C)CC2 (centres undefined),-6,-3,-5,2,3,i
COc1ccc(C(C)=O)cc1Cn1c(C)c(C(=O)NC2CC2)sc1=O,-1,3,nt,nt,1,i
COc1ccc([N+](=O)[O-])cc1NC(=O)C(C)OC(=O)Cn1[nH]c(=O)c2ccccc2c1=O (centres undefined),8,1,-1,1,58*,i
O=C(O)Cc1sc(NCCc2ccccc2)nc1-c1ccc(F)cc1,0,-14,5,4,2,+
O=C(NC1CSCC1OC(=O)c1ccccc1)c1ccccc1 (centres undefined),2,-3,-1,2,2,i
Cc1cccc(/C=N/NC(=O)c2ccc(NC(=O)c3ccc(F)cc3)cc2)n1,-10,0,0,2,42,i
SMILES,sPLA2-III inh,ABHD5-PLIN5 inh,Rtt109 HAT inh,DAGLB inhibitor,H9c2 protect,Myeloid diff MLP
C[C@H](CO)N1C[C@H](C)[C@@H](CN(C)C(=O)Nc2ccc(C(F)(F)F)cc2)Oc2ccc(NS(=O)(=O)c3cn(C)cn3)cc2C1=O,-10,5,10,-4,-1,+
CCc1nc2ccc(C(=O)N(C)CCN(C)C)cn2c1N(C)Cc1cc2ccccc2s1,-16,10,nt,nt,-19,i
CC(C)(C)NC(=O)CN(C(=O)C1CSC(=O)C1)c1ccc2c(c1)OCCO2 (centres undefined),0,-1,4,2,4,i
COc1cc(C(=O)N2CCN(S(=O)(=O)c3ccc(F)cc3)CC2)cc(OC)c1OC,2,-3,nt,-3,-2,i
CCCn1nc(C(=O)Nc2cc(OCC)c(N3CCOCC3)cc2OCC)c2ccccc2c1=O,0,-1,-3,2,56*,i
Cc1ccc(C(=O)N2CC(=O)Nc3ccc(F)cc3C2c2ccccc2)cc1[N+](=O)[O-] (centres undefined),2,-1,-2,3,-3,i
C=CCOC(=O)C1=C(C)NC(=O)NC1c1cc(Cl)cc(Cl)c1OC (centres undefined),7,1,1,-3,-4,i

# Screens: PubChem, several laboratories
